Measurements taken from the supplement of paper PMC7156485.
Values without a mark were called inactive.

The compounds below were run on HCC1569 (assay: H1.0 immunofluorescence intensity relative to DMSO (% of DMSO); higher = stronger H1.0 induction, active = 140 or more). Conditions: concentration: 10 µM; 24 h.
How it was run: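 Cell number or H1.0 nuclear intensity appears as percent of the plate control, based on the median of replicates. Measurements came from HCC1569 and TDF cells exposed in triplicate to compounds at 10 µM for 24 h at 37 °C, then imaged in six fields per well at ×10. Positional effects were smoothed out of HCC1569 values.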
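Also: TDF is a line of transformed human dermal fibroblasts of mesenchymal origin.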

| SMILES | H1.0 immunofluorescence intensity |
| --- | --- |
| CCCCCCCCCCCCCCCC(=O)OC1C(SC)OC(C(NC(=O)C2CC(CCC)CN2C)C(C)Cl)C(O)C1O.Cl (stereo not given) [Clindamycin palmitate.HCl] | 106 |
| CCC=CCC=CCC=CCC=CCC=CCCCC(=O)O [Eicosapentaenoic acid] | 99.1 |
| CC(C)[N+]1(C)C2CCC1CC(OC(=O)C(CO)c1ccccc1)C2.[Br-] (stereo not given) [Ipratropium.Br] | 110 |
| CC(C=CC1=C(C)CCCC1(C)C)=CC=CC(C)=CC(=O)O [13-cis Retinoic acid] | 111 |
| O=C(Oc1cc(S(=O)(=O)c2ccccc2)ccc1[N+](=O)[O-])c1ccc(Cl)cc1 [2-nitro-5-(phenylsulfonyl)phenyl 4-chlorobenzoate] | 111 |
| O=C(NC(Cc1ccccc1)C(=O)CCl)OCc1ccccc1 [Z-L-Phe chloromethyl ketone] | 116 |
| O=c1c(-c2ccc(O)cc2)coc2cc(O)ccc12 [Daidzein] | 94.6 |
| COc1cc2c3cc1Oc1cc(ccc1O)CC1c4c(cc(OC)c(O)c4Oc4ccc(cc4)CC3N(C)CC2)CC[N+]1(C)C.Cl.[Cl-] (single isomer, unassigned; (+)) [(+)-Tubocuraraine chloride] | 99.2 |
| Brc1ccc(C2CN3CCSC3=N2)cc1.O=C(O)C(=O)O (stereo not drawn) [S(-)-p-Bromotetramisole oxalate] | 94.6 |
| CN(C)CCC=C1c2ccccc2CCc2ccccc21.Cl [Amitriptyline.HCl] | 123 |
| CC(=O)Oc1cc(C(C)C)c(OCCN(C)C)cc1C.Cl [Moxisylyte hydrochloride] | 94.4 |
| COc1ccc(C2CC(=O)c3c(O)cc(OC4OC(CO)C(O)C(O)C4OC4OC(C)C(O)C(O)C4O)cc3O2)cc1O (stereo not given) [Neohesperidin] | 96.3 |
| O=c1ccc2cc3ccoc3cc2o1 [7H-furo[3,2-g]chromen-7-one] | 93.5 |
| CCCCCC(=O)C=CC1C(O)CC(O)C1CC=CCCCC(=O)O (stereo not given) [15-keto-prostaglandin F2a] | 103 |
| CC[N+](CC)(CC)CCOc1cccc(OCC[N+](CC)(CC)CC)c1OCC[N+](CC)(CC)CC.[I-].[I-].[I-] [Gallamine triethiodide] | 123 |
| Cl.Cl.Fc1ccc(C(c2ccc(F)cc2)N2CCN(CC=Cc3ccccc3)CC2)cc1 [Flunarizine.2HCl] | 112 |
| Cl.NCCS [Cysteamine hydrochloride] | 101 |
| COc1cc2nc(N3CCN(C(=O)C4COc5ccccc5O4)CC3)nc(N)c2cc1OC (stereo not given) [Doxazosin] | 113 |
| CC1C(NC(=O)C(=NOC(C)(C)C(=O)O)c2csc(N)n2)C(=O)N1S(=O)(=O)O (stereo not given) [Aztreonam] | 103 |
| CC(C)=CCCC(C)=CCOc1ccc2ccc(=O)oc2c1 [Auraptene] | 97.1 |
| CCCCCCCNC1CCCC1CCCCCCC(=O)O (racemic) | 89.4 |
| N[C@@H](CC(=O)O)C(=O)O [L-Aspartic acid] | 93.2 |
| O=c1cc(-c2cccc3c2Sc2ccccc2S3)oc(N2CCOCC2)c1 | 145 (active) |
| COc1cccc(/C=N/CC/N=C/c2cccc(OC)c2[O-])c1[O-].[Cl-].[Mn+2] | 108 |
| CC1=NN(c2ccccc2)C(=O)C1 | 97.6 |
| CC1COC2=C1C(=O)C(=O)c1c2ccc2c1CCCC2(C)C (stereo not given) [Cryptotanshinone] | 100 |
| O=c1c(-c2ccc(O)cc2)coc2cc(OC3OC(CO)C(O)C(O)C3O)cc(O)c12 (stereo not given) [Genistin] | 86.4 |
| CCCCCCCCCCCCCC=CC(O)C(CO)NC(=O)CCCCCCCCCCCCCCC (stereo not given) [C16 Ceramide] | 97.5 |
| Cc1ccc(S(=O)(=O)N2c3ccccc3Oc3ccccc32)cc1 [10-[(4-methylphenyl)sulfonyl]-10H-phenoxazine] | 154 (active) |
| COc1cc(C(=O)OC2CC(C)=CCCC(C)=CC(O)C2C(C)C)ccc1O (stereo not given) [Tschimganidin] | 86.8 |
